Screening results (PubChem BioAssay)
Eya2 inh – qHTS Assay for Inhibitors of the Phosphatase Activity of Eya2; AID 488837, 2010; Protein phosphatase EYA2 (Homo sapiens), O00167; Potency, µM (highest dose often 76.9 µM), without a hit: at the top dose activity, negative = inhibition, hits mostly inhibitors; 330,000 tested, 0.006% active; recombinant Eya2, OMFP fluorescence dephosphorylation (OMFP is methylfluorescein phosphate); further: on the % scale 0 is the no-effect control and ±100 the full control effect
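Eya2 (0.2 uM) preincubated 10 min at ambient with compound, then OMFP substrate added at 50 uM; 10 min reaction in 50 mM HEPES pH 7.5, 50 mM NaCl, 5 uM MgCl2, 0.05% BSA, 1 mM DTT. Fluorescence read at Ex 485/Em 525 nm.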
GALK inhibitor – qHTS Assay for Inhibitors of Human Galactokinase (GALK) | Potency, µM (series often up to 57.5 µM), for the others: top-dose activity change, negative = inhibition, usual class: inhibitors | 270,000 tested, 0.007% active | AID 1868, 2009 | P51570 | Purified GALK, Kinase-Glo residual ATP luminescence; further: on the % scale 0 is the no-effect control and ±100 the full control effect
Target sequence (P51570 whole entry, looked up): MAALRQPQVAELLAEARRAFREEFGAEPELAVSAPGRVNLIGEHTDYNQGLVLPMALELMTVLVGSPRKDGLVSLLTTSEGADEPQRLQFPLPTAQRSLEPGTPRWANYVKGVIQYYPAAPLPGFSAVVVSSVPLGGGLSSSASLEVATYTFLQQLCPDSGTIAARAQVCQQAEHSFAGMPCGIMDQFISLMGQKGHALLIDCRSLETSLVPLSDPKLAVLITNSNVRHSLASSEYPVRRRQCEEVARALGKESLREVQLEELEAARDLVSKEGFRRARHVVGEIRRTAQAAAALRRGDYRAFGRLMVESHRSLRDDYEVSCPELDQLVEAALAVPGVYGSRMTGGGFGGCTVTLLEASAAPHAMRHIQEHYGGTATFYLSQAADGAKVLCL
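Galactose (100 uM) and ATP (35 uM) were turned over by 5 nM GALK for 1 h at RT. Kinase-Glo Plus then converted the remaining ATP into a luminescent signal.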
USP2a inh – qHTS Assay for Inhibitors of Ubiquitin-specific Protease USP2a Using CHOP2 as the Reporter; Ubiquitin carboxyl-terminal hydrolase 2 (Homo sapiens), O75604; USP2 core, Ub-CHOP2 coupled fluorogenic reporter, 485/531; Potency, µM (highest dose often 38.3 µM), for inactives: at the top dose activity change, negative = inhibition, actives largely listed as inhibitors; 330,000 tested, 0.01% active; AID 463254, 2010;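 further: plate controls were DMSO wells for no effect and full inhibition by NEM control for full effect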
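Cell-free coupled assay: 10nM USP2 core preincubated 30min RT with compound in Tris-HCl pH 8.0/CaCl2/CHAPS buffer, then 25nM Ub-CHOP2 and 25nM reporter substrate; fluorescence (Ex 485/Em 531) read after 60min RT, normalized to NEM inhibition, concentration-response curves fitted.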
ClpP mod – qHTS Assay for Activators of ClpP; purified B. subtilis ClpP, FRET peptide cleavage, 20 min; 340,000 tested, 1.9% active; AID 651965, 2013; Potency, µM (titrated, usually from 57.5 µM), without a hit: at the top dose activity change, negative = active; ATP-dependent Clp protease proteolytic subunit (Bacillus subtilis (strain 168)), P80244; active means well fitted falling curve with a large enough effect; inconclusive means small, poorly fitted or top-dose-only effect; inactive means no such curve, though single readings can be large or run the other way; further: the source files actives as falling curves though it sought activators and does not explain the sign; nearly all actives have a fitted effect of over 65% in size
Target sequence (P80244 whole entry, looked up): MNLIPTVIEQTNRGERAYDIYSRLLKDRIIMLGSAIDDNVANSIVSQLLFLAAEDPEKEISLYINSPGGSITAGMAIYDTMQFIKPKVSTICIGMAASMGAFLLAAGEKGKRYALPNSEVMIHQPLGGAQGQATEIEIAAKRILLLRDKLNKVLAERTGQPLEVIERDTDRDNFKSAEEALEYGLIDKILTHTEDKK
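FRET quenching reversal measured ClpP activation: 10 microg/mL B. subtilis ClpP at pH 8 with the FRET-FV decapeptide, read at 430 nm after 320 nm excitation. The 20-min minus 0-min signal was scaled between DMSO/no-enzyme wells and ADEP (5.8 microM final).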
Active calls of the source: *. The sample as a whole holds a higher share of hits than the screen did. Unless noted, the call rests on the fitted dose curve; in most records, active means well fitted inhibition curve with a large enough effect; inconclusive means small, poorly fitted or top-dose-only effect, or effect the other way; inactive means flat fitted curve, though single readings scatter. Potency means the concentration at half of the fitted maximal effect.

Results for Cc1c(/C(O)=C2/C(=O)C(=O)N(CCN3CCOCC3)C2c2cccs2)cnn1-c1ccccc1 (stereo not given) ?
Eya2 inh: 6%; GALK inhibitor: 1%; USP2a inh: 0%; ClpP mod: 11µM*

Results for CC(C)CNC(=S)N(Cc1ccco1)Cc1cc2cc3c(cc2[nH]c1=O)OCCO3 ?
Eya2 inh: -8%; GALK inhibitor: 1%; USP2a inh: 3%; ClpP mod: 32µM*

What do the screens show for `Nc1cccc(-c2nc3ccc(N)cc3s2)c1`?
Eya2 inh: 0%; GALK inhibitor: 8%; USP2a inh: 4%; ClpP mod: 14µM*

How did Cc1ccc(/C=N/Nc2ccc3c(C(F)(F)F)cc(C(F)(F)F)nc3n2)cc1 do in these assays?
Eya2 inh: 2%; GALK inhibitor: -2%; USP2a inh: 1%; ClpP mod: -4%

What do the screens show for `c1coc(CNc2nc(N3CCCCC3)nc3ccccc23)c1`?
Eya2 inh: 8%; GALK inhibitor: 0%; USP2a inh: 1%; ClpP mod: 22µM*

Results for O=S(=O)(c1ccc(-c2csc(Nc3ccc(F)cc3)n2)cc1)N1CCCC1 ?
Eya2 inh: 5%; GALK inhibitor: 4%; USP2a inh: 4%; ClpP mod: 20µM*

What do the screens show for `CC1(C)Cc2c(C#N)c(N3CCN(C(=O)c4ccccc4)CC3)nc(Cc3ccccc3)c2CO1`?
Eya2 inh: -6%; GALK inhibitor: -1%; USP2a inh: 6%; ClpP mod: 32µM*

How did CN(C1CCCCC1)S(=O)(=O)c1ccc(NC(=O)C2CCCCC2C(=O)O)cc1 (stereo not given) do in these assays?
Eya2 inh: -19%; GALK inhibitor: 1%; USP2a inh: -1%; ClpP mod: 32µM*

Results for CC(C)Cc1nc2oc3c(=O)[nH]cnc3c2c2c1CCCC2 ?
Eya2 inh: 1%; USP2a inh: 0%; ClpP mod: inconclusive

What do the screens show for `COc1ccc(NS(=O)(=O)CC(C)C)c(OC)c1`?
Eya2 inh: 3%; GALK inhibitor: 2%; USP2a inh: -1%; ClpP mod: -2%

How did CCCCCc1nc2c(=O)n(C)c3ccccc3c2o1 do in these assays?
Eya2 inh: -4%; GALK inhibitor: 1%; USP2a inh: 2%; ClpP mod: -15%

How did COc1ccc(C(c2nnnn2CS(=O)(=O)c2ccc(C)cc2)N2CCN(c3ncccn3)CC2)cc1 (stereo not given) do in these assays?
Eya2 inh: 0%; GALK inhibitor: 0%; USP2a inh: 3%; ClpP mod: 32µM*

What do the screens show for `CCOC(=O)COc1ccc(Oc2nc(C)cc(OC)n2)nn1`?
Eya2 inh: 8%; GALK inhibitor: -2%; USP2a inh: 4%; ClpP mod: 0%

How did Cc1ccc([N+](=O)[O-])cc1NC1OC(CO)C(O)C1O (stereo not given) do in these assays?
Eya2 inh: -16%; GALK inhibitor: -2%; USP2a inh: -1%; ClpP mod: 0%

Results for CNC(=O)CSCc1c(F)cccc1Cl ?
Eya2 inh: 1%; GALK inhibitor: -1%; USP2a inh: 4%; ClpP mod: -1%

How did CCC1CCCCN1CCCn1c(=S)[nH]c2ccccc2c1=O (stereo not given) do in these assays?
Eya2 inh: -1%; GALK inhibitor: 0%; USP2a inh: 1%; ClpP mod: 20µM*

How did CC(C)CCNC(=O)COc1ccc2c3c(c(=O)oc2c1)CCC3 do in these assays?
Eya2 inh: -12%; GALK inhibitor: 3%; USP2a inh: 0%; ClpP mod: 10µM*

How did CCOc1ccc(C(=O)Nc2ccc(-c3cc4ccccc4oc3=O)c(C)c2)cc1[N+](=O)[O-] do in these assays?
Eya2 inh: 4%; GALK inhibitor: 1%; USP2a inh: 3%; ClpP mod: inconclusive

Results for CCCCNC(=O)c1cnc2sc(N3CCCCCC3)nn2c1=O ?
ClpP mod: 25µM*

What do the screens show for `O=C(O)C1CCCCC1C(=O)Nc1ccccc1Nc1ccccc1` (stereo not given)?
Eya2 inh: -7%; GALK inhibitor: 1%; USP2a inh: 1%; ClpP mod: 25µM*

Results for FC(F)(F)c1cc(-c2cccs2)nc2ncnn12 ?
Eya2 inh: 0%; GALK inhibitor: -1%; USP2a inh: 0%

How did COC(=O)c1coc(-c2ccc(OC)cc2)c1C(=O)OC do in these assays?
Eya2 inh: 3%; GALK inhibitor: 0%; USP2a inh: 0%; ClpP mod: 32µM*

Results for CN1CCc2c(sc3c2C(=O)NC(c2cccs2)N3)C1 (stereo not given) ?
Eya2 inh: 8%; GALK inhibitor: -1%; USP2a inh: 8%; ClpP mod: 25µM*

What do the screens show for `CCn1cc2nc(SCc3cccc(C(F)(F)F)c3)n(CCc3ccccc3)c(=O)c2n1`?
ClpP mod: -1%

How did O=C(O)c1nn(-c2ccccc2)nc1-c1nn(-c2ccccc2)nc1C(=O)O do in these assays?
Eya2 inh: 20%; GALK inhibitor: -1%; USP2a inh: 0%; ClpP mod: 25µM*

How did COc1ccc(NC(=O)CCS(=O)(=O)c2ccc(Br)s2)cc1 do in these assays?
Eya2 inh: 3%; GALK inhibitor: 0%; USP2a inh: -3%

Results for O=C(N/N=C/c1ccc(-c2ccc(S(=O)(=O)Nc3ncccn3)cc2)o1)c1cc2ccccc2cc1O ?
Eya2 inh: 22%; GALK inhibitor: -14%; USP2a inh: inconclusive; ClpP mod: inconclusive

How did CCOc1ccc2[nH]c3c(NCCO)ncnc3c2c1 do in these assays?
Eya2 inh: -29%; USP2a inh: 0%; ClpP mod: 4%

Results for CCCN1CCN(CCCNC(=O)Cn2c(-c3cccs3)cc3cc(Cl)ccc32)CC1 ?
ClpP mod: 32µM*

Results for Cc1ccc(S(=O)(=O)N2CCCCC2)cc1C(=O)N1CCN(c2ccccn2)CC1 ?
Eya2 inh: 7%; GALK inhibitor: 3%; USP2a inh: 1%; ClpP mod: 28µM*

How did CCN1CCCC1CNC(=O)c1cc2c(C)nc3ccccc3c2o1 (stereo not given) do in these assays?
Eya2 inh: -13%; GALK inhibitor: 3%; USP2a inh: -2%; ClpP mod: 25µM*

What do the screens show for `COc1ccc(CNc2nc3ccccc3n2CCN2CCCCC2)c(OC)c1`?
Eya2 inh: -18%; GALK inhibitor: 0%; USP2a inh: -1%; ClpP mod: -2%

What do the screens show for `Cc1cc(Nc2ccccc2F)n2ncnc2n1`?
Eya2 inh: 1%; GALK inhibitor: 1%; USP2a inh: 1%; ClpP mod: -2%

How did Nc1c(C(=O)NCc2ccccc2)sc2nc(N3CCOCC3)c3c(c12)CCCC3 do in these assays?
Eya2 inh: -4%; GALK inhibitor: 1%; USP2a inh: 2%; ClpP mod: 25µM*
